High-throughput results: PubChem, National Center for Advancing Translational Sciences (NCATS)
This is a sample that favours compounds with a hit; in the whole collection about 7.3% have one here.
Vaccinia Venus – qHTS for Stage-Specific Inhibitors of Vaccinia Orthopoxvirus: Venus Reporter Primary qHTS; Vaccinia virus Venus reporter expression, fluorescence; Potency, µM (doses to about 36.5 µM), inactives show at the highest dose activity change, negative = inhibition, hits mostly inhibitors; 330,000 tested, 0.46% active; AID 720580, 2013; calls by dose curve; tested in A549 cells; note: potency is the fitted concentration of half-maximal effect; nearly all actives have a fitted effect of over 30% in size
VACV mCherry inh – qHTS for Stage-Specific Inhibitors of Vaccinia Orthopoxvirus: mCherry Reporter Primary qHTS; Vaccinia virus mCherry reporter infection, fluorescence; Potency, µM (doses to about 36.5 µM), inactives show at the highest dose activity change, negative = inhibition, actives largely listed as inhibitors; 310,000 tested, 0.63% active; AID 720579, 2013; calls by dose curve; tested in A549 cells; note: potency is the fitted concentration of half-maximal effect; nearly all actives have a fitted effect of over 35% in size
HCMV inh – qHTS Assay for inhibitors of the human cytomegalovirus (HCMV); 410,000 tested, 4.5% active; AID 1259415, 2018; activity change, negative = inhibition, % at 57.5 µM; HFF cells, HCMV-luciferase reporter, 72 h; hits give low values; in the data active = activity change below about -60%; inconclusive = no clear call, values can overlap the other calls; inactive = above about -39%
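Screen run at 2 compound doses on HFFs infected with reporter HCMV, MOI 1 PFU/cell. Luciferase activity from cell lysates at 72 h post infection gave inhibition relative to buffer-only and Salinomycin wells.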
HCV inhibitor – qHTS Assay for Inhibitors of Hepatitis C Virus (HCV); Huh7.5.1 HCVcc-Cre infection, luciferase reporter, 44 h; Potency, µM (series often up to 41.8 µM), for inactives: top-dose activity change, negative = inhibition, most hits filed as inhibitors; 340,000 tested, 3.4% active; active = well fitted inhibition curve with a large enough effect; inconclusive = small, poorly fitted or top-dose-only effect, or another doubt; inactive = no such curve, though single readings can be large or run the other way; note: potency is the fitted concentration of half-maximal effect
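Seed cells (1,000/well) for 4 h; treat with compound and infect with HCVcc-Cre, moi about 0.5. Incubate 44 h, then detect luciferase activity.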
FMDV inh – High Throughput Screening for Foot and Mouth Disease Virus Antivirals; FMDV antiviral cell-based qHTS; Potency, µM (titrated, usually from 57.9 µM), for the others: at the top dose activity change, negative = inhibition, actives largely listed as inhibitors; 410,000 tested, 1.2% active; AID 1159524, 2015; calls by dose curve; tested in HEK293T cells; note: read-out not given here; potency is the fitted concentration of half-maximal effect; nearly all actives have a fitted effect of over 45% in size
Numbers without * were called inactive. % is set by controls: 0 for no effect and ±100 for the full control effect.

Results for CCCCNC(=O)CSc1nc2ccccc2c(=O)n1CC1COc2ccccc2O1 (configuration not stated) ?
HCMV inh: 36.8; HCV inhibitor: 2.82µM*; FMDV inh: 0.3%

How did O=C1C(=O)N(C2CCN(C(=O)c3ccc(Cl)cc3)CC2)CCN1Cc1ccc(F)cc1 do in these assays?
Vaccinia Venus: 5.1%; VACV mCherry inh: -8.2%; HCMV inh: 15.7; FMDV inh: -13.7%

What do the screens show for `NS(=O)(=O)c1ccc(NCc2ccccc2OCc2ccc(F)cc2)cc1`?
Vaccinia Venus: inconclusive; HCMV inh: inconclusive; HCV inhibitor: -15.7%; FMDV inh: inconclusive

Results for CC(C)[C@H](NC(=O)c1ccccc1)C(=O)OCC(=O)/C=C1/N(C)c2ccccc2C1(C)C ?
HCMV inh: -68.0*; HCV inhibitor: inconclusive; FMDV inh: inconclusive

Results for CC1=C(C(=O)NC2CCCc3c2cnn3-c2cccc(C)c2C)OCCO1 (configuration not stated) ?
Vaccinia Venus: -29.8%; VACV mCherry inh: -23.1%; HCMV inh: -79.3*; HCV inhibitor: 3.55µM*; FMDV inh: inconclusive

Results for CCOC(=O)/C(O)=C(\C#N)c1nc2ccccc2[nH]1 ?
Vaccinia Venus: 4.1%; VACV mCherry inh: -4.7%; HCMV inh: -64.0*; HCV inhibitor: 9.0%; FMDV inh: inconclusive

What do the screens show for `Cc1cc(C(=O)Nc2c(F)cc(F)cc2Br)n(-c2ccccc2)n1`?
Vaccinia Venus: -17.5%; VACV mCherry inh: -15.0%; HCMV inh: -18.9; HCV inhibitor: -6.0%; FMDV inh: 2.4%

Results for CC1=C(C(N)=O)C(c2ccc(C)cc2)n2nc(SCc3ccccc3)nc2N1 (configuration not stated) ?
Vaccinia Venus: -4.1%; VACV mCherry inh: -0.6%; HCMV inh: -2.6; FMDV inh: 15.3%

Results for N#Cc1c(C(F)(F)F)cc(-c2cccs2)nc1SCc1ccccc1F ?
Vaccinia Venus: -1.6%; VACV mCherry inh: -12.4%; HCMV inh: -6.9; FMDV inh: -28.1%

Results for COc1ccc(N(C)C(=O)C2CCN(S(=O)(=O)c3cccc4nonc34)CC2)c(OC)c1 ?
Vaccinia Venus: -4.0%; VACV mCherry inh: -19.8%; HCMV inh: -60.7*; HCV inhibitor: -20.6%; FMDV inh: -25.3%

Results for CCOC(=O)/C=c1/s/c(=C\c2c(OC)ccc3ccccc23)c(=O)n1CC(=O)NCC1CCCO1 (configuration not stated) ?
Vaccinia Venus: -19.6%; VACV mCherry inh: inconclusive; HCMV inh: -87.4*; HCV inhibitor: inconclusive; FMDV inh: -11.2%

What do the screens show for `Cc1ccc(NC(=O)C2(c3cccs3)CCOCC2)cc1Cl`?
Vaccinia Venus: 2.7%; VACV mCherry inh: -17.2%; HCMV inh: -4.6; FMDV inh: -23.9%

Results for C=CCn1c(SCc2ccccc2F)nc2cc(C(=O)O)ccc2c1=O ?
Vaccinia Venus: -8.6%; VACV mCherry inh: inactive; HCMV inh: inconclusive; HCV inhibitor: 14.1%; FMDV inh: 8.2%

How did CCN1CCN(CCC(=O)Nc2cccc(OC)c2)CC1 do in these assays?
Vaccinia Venus: -8.6%; VACV mCherry inh: -10.1%; HCMV inh: 23.1; HCV inhibitor: -7.8%; FMDV inh: 3.5%

What do the screens show for `OC[C@@H]1CN(Cc2ccc3c(c2)OCO3)C[C@H](n2cnc3c(NC4CC4)ncnc32)O1`?
Vaccinia Venus: -5.7%; VACV mCherry inh: -8.6%; HCMV inh: 13.7; FMDV inh: -12.0%

Results for O=C(CCl)NN1C(=O)NC(c2ccccc2)(c2ccccc2)C1=O ?
Vaccinia Venus: inconclusive; VACV mCherry inh: inconclusive; HCMV inh: -87.6*; HCV inhibitor: inconclusive; FMDV inh: inconclusive

What do the screens show for `O=[N+]([O-])c1ccc(-c2csc(NN=C3CCCC3)n2)cc1`?
Vaccinia Venus: -4.8%; VACV mCherry inh: -18.6%; HCMV inh: inconclusive; HCV inhibitor: 8.91µM*; FMDV inh: -19.0%

How did COCCCn1c(SCC(=O)Nc2ccc(OC)cc2)nc2c(sc3ccccc32)c1=O do in these assays?
Vaccinia Venus: 1.6%; VACV mCherry inh: -5.8%; HCMV inh: inconclusive; FMDV inh: 8.5%

What do the screens show for `N=c1sccn1CC(=O)Nc1cccc(S(=O)(=O)N2CCCCCC2)c1`?
HCMV inh: -19.3; HCV inhibitor: 10µM*; FMDV inh: -16.8%

Results for CCN(CC)S(=O)(=O)c1cc(C(=O)Nc2cc(C)on2)ccc1Cl ?
Vaccinia Venus: 0.6%; VACV mCherry inh: -14.6%; HCMV inh: -63.9*; HCV inhibitor: inconclusive; FMDV inh: -16.9%

How did COc1ccc(C(=O)N2CCCCCC2)cc1S(=O)(=O)N1CCOCC1 do in these assays?
Vaccinia Venus: -5.1%; VACV mCherry inh: -8.1%; HCMV inh: -17.0; HCV inhibitor: -3.9%; FMDV inh: 59.7%

How did Cc1nn(C)c(C)c1CN(Cc1nc(CCC(C)C)no1)C(C)C do in these assays?
Vaccinia Venus: -13.2%; VACV mCherry inh: -11.8%; HCMV inh: -83.1*; HCV inhibitor: 1µM*; FMDV inh: inconclusive

How did COc1cccc(CN2C(=O)N(c3ccc(C)cc3)C(=O)C2CC(=O)Nc2cc(OC)cc(OC)c2)c1 (configuration not stated) do in these assays?
Vaccinia Venus: -3.6%; VACV mCherry inh: -6.8%; HCMV inh: inconclusive; FMDV inh: -23.1%

Results for Cc1ccc(CCN2CC(C(=O)NC(C)C)CC2=O)cc1 (configuration not stated) ?
Vaccinia Venus: -1.7%; VACV mCherry inh: inactive; HCMV inh: -61.1*; HCV inhibitor: 19.9%; FMDV inh: -2.8%

How did CCOC(=O)c1c(NC(=O)CSc2nnc3c(n2)[nH]c2ccccc23)sc2c1CCN(C)C2 do in these assays?
Vaccinia Venus: -8.5%; VACV mCherry inh: -14.5%; HCMV inh: 16.5; HCV inhibitor: 7.08µM*; FMDV inh: -17.9%

How did COc1ccc(Nc2ccnc3ccccc23)cc1 do in these assays?
Vaccinia Venus: -20.4%; HCMV inh: inconclusive; HCV inhibitor: inconclusive; FMDV inh: -26.9%

Results for CCOc1ccc(C(=O)Nc2nc(C)cc(C)n2)cc1[N+](=O)[O-] ?
Vaccinia Venus: -7.6%; VACV mCherry inh: -0.9%; HCMV inh: 1.9; HCV inhibitor: -7.2%; FMDV inh: -9.6%

What do the screens show for `CC(=O)c1cccc(NC(=O)C(=O)Nc2cccc3ccccc23)c1`?
Vaccinia Venus: -9.0%; VACV mCherry inh: -8.3%; HCMV inh: -60.3*; HCV inhibitor: -14.9%; FMDV inh: 78.6%

What do the screens show for `Cc1ccc(C(=O)C(C)OC(=O)Cn2[nH]c(=O)c3ccccc3c2=O)cc1C` (configuration not stated)?
HCMV inh: 15.6; HCV inhibitor: 1.5%; FMDV inh: -7.6%

Results for Cc1ccc(C)c(NC(=O)c2cc(=O)c3cc(C)cc(C)c3o2)c1 ?
Vaccinia Venus: 7.4%; VACV mCherry inh: -6.3%; HCMV inh: 9.3; FMDV inh: -7.3%
